# Test results as given in article PMC7862700, “An all-to-all approach to the identification of sequence-specific readers for epigenetic DNA modifications on cytosine”.
# Key:
# Experiment in all cases: DAPPL (digital affinity profiling via proximity ligation, sequencing); 10 mM Tris-HCl pH 7.5, 50 mM NaCl, 1 mM DTT, 4% glycerol, room temperature, 30 min; GST-TFs on glutathione beads, 16-mer random dsDNA library, 0.1% formaldehyde crosslink after washing; high values mean tight binding
# FLI1 = molecular target: T1, FLI1 (Homo sapiens, UniProt Q01543 1-452); details: protein: recombinant; tags: N-terminal GST; dsDNA, one strand shown
# T1 sequence: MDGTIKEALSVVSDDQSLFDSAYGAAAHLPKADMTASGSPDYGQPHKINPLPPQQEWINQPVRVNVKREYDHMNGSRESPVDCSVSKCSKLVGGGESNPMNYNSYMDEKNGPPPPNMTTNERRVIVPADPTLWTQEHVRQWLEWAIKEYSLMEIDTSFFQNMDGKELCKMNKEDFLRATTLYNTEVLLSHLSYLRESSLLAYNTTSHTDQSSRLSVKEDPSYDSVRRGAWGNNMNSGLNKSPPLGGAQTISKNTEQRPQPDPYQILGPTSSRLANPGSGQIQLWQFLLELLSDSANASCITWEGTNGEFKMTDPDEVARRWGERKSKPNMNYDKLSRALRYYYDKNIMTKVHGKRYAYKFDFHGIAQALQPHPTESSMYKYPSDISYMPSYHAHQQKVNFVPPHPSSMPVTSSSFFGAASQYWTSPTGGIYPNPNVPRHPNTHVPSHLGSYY
# Procedure, shortened: (§1)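 Human transcription factors were made in yeast as GST fusions, captured on glutathione beads and barcoded with DNA. With a tag-only sample included, the pool was incubated with 200 nmole of a random double-stranded 16-mer DNA library in Tris/NaCl/DTT/glycerol buffer at room temperature for 30 min, then crosslinked with 0.1% formaldehyde after washing, ligated by proximity, amplified and sequenced. For binding signal, each hexamer's read frequency for a factor is divided by its frequency for the tag-only sample.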
# ELK1 = molecular target: T2, ELK1 (Homo sapiens, UniProt P19419 1-428); details: protein: recombinant; tags: N-terminal GST; dsDNA, one strand shown
# T2 sequence: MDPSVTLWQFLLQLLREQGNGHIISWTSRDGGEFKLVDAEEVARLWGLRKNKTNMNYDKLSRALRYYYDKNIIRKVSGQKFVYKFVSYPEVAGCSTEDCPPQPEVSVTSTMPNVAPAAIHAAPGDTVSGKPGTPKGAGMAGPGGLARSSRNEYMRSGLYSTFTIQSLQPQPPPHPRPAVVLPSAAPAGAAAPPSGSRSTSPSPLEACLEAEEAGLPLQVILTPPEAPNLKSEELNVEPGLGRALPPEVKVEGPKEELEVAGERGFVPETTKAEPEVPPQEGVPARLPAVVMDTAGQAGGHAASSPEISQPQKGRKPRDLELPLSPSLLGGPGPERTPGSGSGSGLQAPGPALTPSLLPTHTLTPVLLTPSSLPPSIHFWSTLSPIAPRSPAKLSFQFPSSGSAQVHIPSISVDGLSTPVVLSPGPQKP
# Procedure, shortened: as §1
# GABPA = molecular target: T3, GABPA (Homo sapiens, UniProt Q06546 1-454); details: protein: recombinant; tags: N-terminal GST; dsDNA, one strand shown
# T3 sequence: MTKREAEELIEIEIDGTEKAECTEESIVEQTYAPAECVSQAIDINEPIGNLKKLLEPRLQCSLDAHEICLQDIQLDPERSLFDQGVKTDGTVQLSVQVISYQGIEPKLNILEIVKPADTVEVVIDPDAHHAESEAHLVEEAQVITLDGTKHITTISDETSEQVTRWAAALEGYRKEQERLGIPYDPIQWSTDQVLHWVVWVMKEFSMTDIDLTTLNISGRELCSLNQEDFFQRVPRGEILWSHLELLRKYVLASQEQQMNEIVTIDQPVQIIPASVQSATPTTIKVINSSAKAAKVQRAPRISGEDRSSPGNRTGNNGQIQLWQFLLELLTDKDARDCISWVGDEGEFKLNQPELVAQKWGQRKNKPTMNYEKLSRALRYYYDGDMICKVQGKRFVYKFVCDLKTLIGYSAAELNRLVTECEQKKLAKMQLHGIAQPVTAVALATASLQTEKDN
# Procedure, shortened: as §1
# ERG = molecular target: T4, ERG (Homo sapiens, UniProt P11308 1-479); details: protein: recombinant; tags: N-terminal GST; dsDNA, one strand shown
# T4 sequence: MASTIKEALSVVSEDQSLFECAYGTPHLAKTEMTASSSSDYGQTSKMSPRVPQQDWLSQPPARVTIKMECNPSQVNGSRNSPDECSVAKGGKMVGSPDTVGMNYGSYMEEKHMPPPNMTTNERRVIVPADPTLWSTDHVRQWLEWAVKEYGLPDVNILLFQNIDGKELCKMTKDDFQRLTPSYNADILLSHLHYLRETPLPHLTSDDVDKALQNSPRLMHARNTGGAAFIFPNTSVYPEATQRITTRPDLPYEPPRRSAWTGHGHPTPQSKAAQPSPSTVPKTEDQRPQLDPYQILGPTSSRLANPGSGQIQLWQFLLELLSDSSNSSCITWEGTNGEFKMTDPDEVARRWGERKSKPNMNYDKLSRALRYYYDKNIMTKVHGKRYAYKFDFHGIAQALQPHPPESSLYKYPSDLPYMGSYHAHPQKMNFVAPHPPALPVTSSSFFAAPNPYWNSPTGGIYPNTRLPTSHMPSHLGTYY
# Procedure, shortened: as §1
# ELF1 = ELF1 (Homo sapiens, UniProt P32519 1-619); details: protein: recombinant; tags: N-terminal GST; dsDNA, one strand shown
# Procedure, shortened: as §1
# EHF = molecular target: T5, EHF (Homo sapiens, UniProt Q9NZC4 1-300); details: protein: recombinant; tags: N-terminal GST; dsDNA, one strand shown
# T5 sequence: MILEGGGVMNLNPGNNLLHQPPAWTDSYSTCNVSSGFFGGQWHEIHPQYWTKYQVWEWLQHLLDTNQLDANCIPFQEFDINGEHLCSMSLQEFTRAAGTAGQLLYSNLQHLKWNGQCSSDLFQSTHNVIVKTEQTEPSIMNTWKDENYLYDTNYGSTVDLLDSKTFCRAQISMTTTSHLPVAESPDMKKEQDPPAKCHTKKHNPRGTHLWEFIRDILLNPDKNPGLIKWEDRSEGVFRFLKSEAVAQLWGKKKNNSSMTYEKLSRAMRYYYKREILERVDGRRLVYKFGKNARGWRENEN
# Procedure, shortened: as §1
# SPI1 = SPI1 (Homo sapiens, UniProt P17947 1-270); details: protein: recombinant; tags: N-terminal GST; dsDNA, one strand shown
# Procedure, shortened: as §1
# SPIB = SPIB (Homo sapiens, UniProt Q01892 1-262); details: protein: recombinant; tags: N-terminal GST; dsDNA, one strand shown
# Procedure, shortened: as §1
# ELK3 = molecular target: T6, ELK3 (Homo sapiens, UniProt P41970 1-407); details: protein: recombinant; tags: N-terminal GST; dsDNA, one strand shown
# T6 sequence: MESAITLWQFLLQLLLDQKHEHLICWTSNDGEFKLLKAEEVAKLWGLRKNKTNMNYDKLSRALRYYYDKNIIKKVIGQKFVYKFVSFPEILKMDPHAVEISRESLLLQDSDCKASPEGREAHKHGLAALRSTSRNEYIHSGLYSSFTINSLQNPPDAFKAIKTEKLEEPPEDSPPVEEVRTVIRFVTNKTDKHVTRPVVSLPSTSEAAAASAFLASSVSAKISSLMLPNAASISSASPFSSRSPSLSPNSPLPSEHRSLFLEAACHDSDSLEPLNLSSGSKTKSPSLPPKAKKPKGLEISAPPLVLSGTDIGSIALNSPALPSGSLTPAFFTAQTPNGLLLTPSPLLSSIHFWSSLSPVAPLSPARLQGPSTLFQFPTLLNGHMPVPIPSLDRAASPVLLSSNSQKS
# Procedure, shortened: as §1
# FEV = molecular target: T7, FEV (Homo sapiens, UniProt Q99581 1-238); details: protein: recombinant; tags: N-terminal GST; dsDNA, one strand shown
# T7 sequence: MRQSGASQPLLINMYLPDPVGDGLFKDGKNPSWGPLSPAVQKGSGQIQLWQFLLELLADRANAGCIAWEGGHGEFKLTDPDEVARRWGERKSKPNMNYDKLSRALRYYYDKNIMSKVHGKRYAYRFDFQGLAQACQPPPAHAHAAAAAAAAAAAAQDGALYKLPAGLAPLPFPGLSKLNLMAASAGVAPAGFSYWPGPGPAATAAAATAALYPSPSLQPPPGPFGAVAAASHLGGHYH
# Procedure, shortened: as §1
# ETV5 = ETV5 (Homo sapiens, UniProt P41161 1-510); details: protein: recombinant; tags: N-terminal GST; dsDNA, one strand shown
# Procedure, shortened: as §1
# HSF1 = HSF1 (Homo sapiens, UniProt Q00613 1-529); details: protein: recombinant; tags: N-terminal GST; chain copies: 3; dsDNA, one strand shown
# Procedure, shortened: as §1
# SPIC = molecular target: T8, SPIC (Homo sapiens, UniProt Q8N5J4 1-248); details: protein: recombinant; tags: N-terminal GST; dsDNA, one strand shown
# T8 sequence: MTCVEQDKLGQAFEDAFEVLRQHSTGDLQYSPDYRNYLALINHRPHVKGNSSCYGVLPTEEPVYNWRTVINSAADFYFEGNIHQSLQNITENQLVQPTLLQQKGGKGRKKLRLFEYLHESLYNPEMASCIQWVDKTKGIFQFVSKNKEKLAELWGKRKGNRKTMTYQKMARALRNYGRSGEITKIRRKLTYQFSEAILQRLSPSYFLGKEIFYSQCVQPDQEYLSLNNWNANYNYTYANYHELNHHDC
# Procedure, shortened: as §1
# ELF4 = ELF4 (Homo sapiens, UniProt Q99607 1-663); details: protein: recombinant; tags: N-terminal GST; dsDNA, one strand shown
# Procedure, shortened: as §1
# ELK4 = molecular target: T9, ELK4 (Homo sapiens, UniProt P28324-2 1-405); details: protein: recombinant; tags: N-terminal GST; dsDNA, one strand shown
# T9 sequence: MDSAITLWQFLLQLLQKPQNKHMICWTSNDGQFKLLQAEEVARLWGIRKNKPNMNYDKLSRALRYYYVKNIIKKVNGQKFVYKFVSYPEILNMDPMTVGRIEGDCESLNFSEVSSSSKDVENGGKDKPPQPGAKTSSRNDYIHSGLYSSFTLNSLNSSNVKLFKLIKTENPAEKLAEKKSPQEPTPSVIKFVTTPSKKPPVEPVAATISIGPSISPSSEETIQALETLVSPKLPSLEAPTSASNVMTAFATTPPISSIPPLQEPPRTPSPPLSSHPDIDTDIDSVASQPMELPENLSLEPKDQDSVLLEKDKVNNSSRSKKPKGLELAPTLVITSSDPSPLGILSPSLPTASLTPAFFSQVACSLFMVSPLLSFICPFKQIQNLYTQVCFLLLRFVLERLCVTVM
# Procedure, shortened: as §1
# ETV2 = molecular target: T10, ETV2 (Homo sapiens, UniProt O00321 1-342); details: protein: recombinant; tags: N-terminal GST; dsDNA, one strand shown
# T10 sequence: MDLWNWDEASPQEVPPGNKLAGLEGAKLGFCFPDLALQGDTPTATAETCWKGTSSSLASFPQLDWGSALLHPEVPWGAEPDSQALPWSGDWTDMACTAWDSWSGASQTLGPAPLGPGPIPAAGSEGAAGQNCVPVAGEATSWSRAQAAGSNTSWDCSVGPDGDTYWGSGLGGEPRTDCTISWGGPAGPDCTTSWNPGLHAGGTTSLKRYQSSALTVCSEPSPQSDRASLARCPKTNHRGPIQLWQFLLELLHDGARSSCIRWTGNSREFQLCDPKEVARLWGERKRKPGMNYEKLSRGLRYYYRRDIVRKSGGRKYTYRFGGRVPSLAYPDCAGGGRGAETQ
# Procedure, shortened: as §1
# ELF3 = molecular target: T11, ELF3 (Homo sapiens, UniProt P78545 1-371); details: protein: recombinant; tags: N-terminal GST; dsDNA, one strand shown
# T11 sequence: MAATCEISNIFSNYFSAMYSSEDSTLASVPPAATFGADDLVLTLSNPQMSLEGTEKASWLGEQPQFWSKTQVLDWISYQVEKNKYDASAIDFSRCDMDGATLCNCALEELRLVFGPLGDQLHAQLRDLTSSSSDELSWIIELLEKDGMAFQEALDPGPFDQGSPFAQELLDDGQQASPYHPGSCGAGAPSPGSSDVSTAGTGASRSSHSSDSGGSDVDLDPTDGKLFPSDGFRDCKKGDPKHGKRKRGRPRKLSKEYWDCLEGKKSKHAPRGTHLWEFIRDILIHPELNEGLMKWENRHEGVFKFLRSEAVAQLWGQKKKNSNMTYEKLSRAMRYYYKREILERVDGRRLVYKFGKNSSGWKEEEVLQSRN
# Procedure, shortened: as §1
# CRX = CRX (Homo sapiens, UniProt O43186 1-299); details: protein: recombinant; tags: N-terminal GST; dsDNA, one strand shown
# Procedure, shortened: as §1
# ETV1 = ETV1 (Homo sapiens, UniProt P50549 1-477); details: protein: recombinant; tags: N-terminal GST; dsDNA, one strand shown
# Procedure, shortened: as §1
# Sequence of HSF1 (Q00613 whole entry): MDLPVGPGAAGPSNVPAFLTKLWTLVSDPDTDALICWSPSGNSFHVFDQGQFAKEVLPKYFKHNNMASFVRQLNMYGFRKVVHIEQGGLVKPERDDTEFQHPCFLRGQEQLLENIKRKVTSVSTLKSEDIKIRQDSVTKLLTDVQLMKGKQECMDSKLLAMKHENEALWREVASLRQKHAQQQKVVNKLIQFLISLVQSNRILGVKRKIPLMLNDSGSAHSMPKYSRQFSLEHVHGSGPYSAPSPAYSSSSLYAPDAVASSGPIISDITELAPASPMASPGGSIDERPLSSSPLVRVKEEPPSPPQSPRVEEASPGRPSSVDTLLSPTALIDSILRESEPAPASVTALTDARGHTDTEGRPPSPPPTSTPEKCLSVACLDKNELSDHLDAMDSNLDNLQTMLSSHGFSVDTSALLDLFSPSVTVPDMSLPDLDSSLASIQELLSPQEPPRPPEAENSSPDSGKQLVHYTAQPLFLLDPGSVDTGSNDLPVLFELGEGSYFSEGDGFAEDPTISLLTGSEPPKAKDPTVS
# Sequence of CRX (O43186 whole entry): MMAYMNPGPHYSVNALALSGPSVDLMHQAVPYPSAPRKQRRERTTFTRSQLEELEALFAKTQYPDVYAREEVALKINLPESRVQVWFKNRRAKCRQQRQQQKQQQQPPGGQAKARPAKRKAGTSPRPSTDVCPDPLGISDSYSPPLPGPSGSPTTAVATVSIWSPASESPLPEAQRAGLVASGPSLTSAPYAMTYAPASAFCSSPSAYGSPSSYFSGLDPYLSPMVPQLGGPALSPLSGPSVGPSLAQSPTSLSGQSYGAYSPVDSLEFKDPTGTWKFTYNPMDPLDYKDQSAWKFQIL
# Sequence of SPIB (Q01892 whole entry): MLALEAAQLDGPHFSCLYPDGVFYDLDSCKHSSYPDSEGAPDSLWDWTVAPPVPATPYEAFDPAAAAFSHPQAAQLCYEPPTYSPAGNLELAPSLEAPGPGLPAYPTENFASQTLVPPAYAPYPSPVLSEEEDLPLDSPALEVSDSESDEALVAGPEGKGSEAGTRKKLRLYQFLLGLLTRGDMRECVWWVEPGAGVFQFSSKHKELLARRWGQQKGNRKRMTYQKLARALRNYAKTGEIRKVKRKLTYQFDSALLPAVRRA
# Sequence of ETV5 (P41161 whole entry): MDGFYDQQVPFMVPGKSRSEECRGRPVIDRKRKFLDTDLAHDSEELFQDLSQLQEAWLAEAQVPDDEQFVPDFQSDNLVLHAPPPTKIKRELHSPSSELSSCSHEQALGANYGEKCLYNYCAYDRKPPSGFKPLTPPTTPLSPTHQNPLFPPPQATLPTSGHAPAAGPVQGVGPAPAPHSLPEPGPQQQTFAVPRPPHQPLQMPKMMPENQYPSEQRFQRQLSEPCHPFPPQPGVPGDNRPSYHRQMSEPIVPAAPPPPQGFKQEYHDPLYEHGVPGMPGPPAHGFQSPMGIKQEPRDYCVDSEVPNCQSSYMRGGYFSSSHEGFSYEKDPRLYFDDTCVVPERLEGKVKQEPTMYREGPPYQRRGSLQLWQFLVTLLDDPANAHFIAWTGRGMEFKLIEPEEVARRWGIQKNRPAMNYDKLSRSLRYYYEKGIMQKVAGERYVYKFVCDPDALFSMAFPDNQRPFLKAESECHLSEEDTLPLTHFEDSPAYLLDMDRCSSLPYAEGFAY
# Sequence of ETV1 (P50549 whole entry): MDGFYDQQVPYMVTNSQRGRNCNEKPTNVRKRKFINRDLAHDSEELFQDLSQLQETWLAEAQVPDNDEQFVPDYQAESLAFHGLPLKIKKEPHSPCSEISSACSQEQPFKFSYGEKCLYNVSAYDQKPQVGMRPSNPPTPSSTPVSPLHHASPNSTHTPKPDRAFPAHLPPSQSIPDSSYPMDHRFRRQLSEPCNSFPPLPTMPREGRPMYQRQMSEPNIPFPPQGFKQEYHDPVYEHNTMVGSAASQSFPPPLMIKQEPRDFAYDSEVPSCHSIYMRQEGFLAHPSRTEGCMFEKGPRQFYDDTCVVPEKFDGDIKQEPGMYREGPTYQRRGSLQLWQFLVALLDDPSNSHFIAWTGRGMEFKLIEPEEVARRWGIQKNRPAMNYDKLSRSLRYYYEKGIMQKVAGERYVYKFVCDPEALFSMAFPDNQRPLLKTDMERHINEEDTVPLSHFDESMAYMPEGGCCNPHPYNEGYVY
# Sequence of ELF4 (Q99607 whole entry): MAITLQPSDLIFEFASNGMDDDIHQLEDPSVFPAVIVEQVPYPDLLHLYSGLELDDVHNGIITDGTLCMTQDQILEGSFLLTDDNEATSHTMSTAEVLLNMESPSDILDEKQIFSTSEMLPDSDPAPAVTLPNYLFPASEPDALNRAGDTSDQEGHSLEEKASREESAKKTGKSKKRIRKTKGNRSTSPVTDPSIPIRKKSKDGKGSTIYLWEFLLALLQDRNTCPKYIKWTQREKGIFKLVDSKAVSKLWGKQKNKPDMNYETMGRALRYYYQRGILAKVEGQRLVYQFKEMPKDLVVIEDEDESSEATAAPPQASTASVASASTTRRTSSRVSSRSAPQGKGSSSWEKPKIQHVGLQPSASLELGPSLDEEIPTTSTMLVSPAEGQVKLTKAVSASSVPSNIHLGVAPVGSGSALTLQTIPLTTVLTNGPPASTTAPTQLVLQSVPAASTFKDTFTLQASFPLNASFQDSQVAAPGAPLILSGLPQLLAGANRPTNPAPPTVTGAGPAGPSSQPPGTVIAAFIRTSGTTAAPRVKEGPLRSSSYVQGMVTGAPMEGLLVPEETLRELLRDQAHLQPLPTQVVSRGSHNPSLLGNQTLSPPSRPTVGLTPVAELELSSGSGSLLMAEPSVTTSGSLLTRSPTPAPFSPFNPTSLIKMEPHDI
# Sequence of ELF1 (P32519 whole entry): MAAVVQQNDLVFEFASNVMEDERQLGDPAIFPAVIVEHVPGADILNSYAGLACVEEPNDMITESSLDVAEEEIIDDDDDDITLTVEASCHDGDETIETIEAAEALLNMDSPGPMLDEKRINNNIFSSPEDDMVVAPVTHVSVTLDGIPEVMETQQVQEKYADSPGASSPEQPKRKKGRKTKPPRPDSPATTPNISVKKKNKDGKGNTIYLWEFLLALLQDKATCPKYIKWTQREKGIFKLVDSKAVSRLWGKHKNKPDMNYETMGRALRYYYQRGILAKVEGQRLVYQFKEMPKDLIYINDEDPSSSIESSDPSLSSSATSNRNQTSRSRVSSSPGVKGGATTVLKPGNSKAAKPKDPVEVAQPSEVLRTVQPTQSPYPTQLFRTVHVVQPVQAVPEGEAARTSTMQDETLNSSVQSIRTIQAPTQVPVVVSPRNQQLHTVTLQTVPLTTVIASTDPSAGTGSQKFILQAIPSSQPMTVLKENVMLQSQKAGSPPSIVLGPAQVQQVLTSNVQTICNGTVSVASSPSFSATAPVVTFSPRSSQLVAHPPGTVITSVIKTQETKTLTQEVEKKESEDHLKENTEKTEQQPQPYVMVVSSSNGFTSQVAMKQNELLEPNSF
sequence,measurement,setting,value
CCTGCG,binding signal,FLI1,"1.27 fold enrichment (6-mer frequency, TF over GST control)"
same,binding signal,ELK1,"1.34 fold enrichment (6-mer frequency, TF over GST control)"
same,binding signal,GABPA,"1.39 fold enrichment (6-mer frequency, TF over GST control)"
same,binding signal,ERG,"1.27 fold enrichment (6-mer frequency, TF over GST control)"
same,binding signal,ELF1,"1.38 fold enrichment (6-mer frequency, TF over GST control)"
same,binding signal,EHF,"1.31 fold enrichment (6-mer frequency, TF over GST control)"
same,binding signal,SPI1,"1.23 fold enrichment (6-mer frequency, TF over GST control)"
same,binding signal,SPIB,"1.35 fold enrichment (6-mer frequency, TF over GST control)"
same,binding signal,ELK3,"1.22 fold enrichment (6-mer frequency, TF over GST control)"
same,binding signal,FEV,"1.28 fold enrichment (6-mer frequency, TF over GST control)"
same,binding signal,ETV5,"1.27 fold enrichment (6-mer frequency, TF over GST control)"
same,binding signal,HSF1,"1.1 fold enrichment (6-mer frequency, TF over GST control)"
same,binding signal,SPIC,"1.12 fold enrichment (6-mer frequency, TF over GST control)"
same,binding signal,ELF4,"1.32 fold enrichment (6-mer frequency, TF over GST control)"
same,binding signal,ELK4,"1.37 fold enrichment (6-mer frequency, TF over GST control)"
same,binding signal,ETV2,"1.41 fold enrichment (6-mer frequency, TF over GST control)"
same,binding signal,ELF3,"1.23 fold enrichment (6-mer frequency, TF over GST control)"
same,binding signal,CRX,"1.05 fold enrichment (6-mer frequency, TF over GST control)"
same,binding signal,ETV1,"1.39 fold enrichment (6-mer frequency, TF over GST control)"
